# Hits are enriched below; roughly 19% of the tested compounds scored in any of these assays.
# IL1B secr inh: blocks inflammasome-driven IL-1 beta release; THP-1 LPS/ATP IL-1B secretion, AlphaLISA, 16 h; hits give low values; activity change, % at 57.5 µM; actives 4.7% (n = 360,000); in the data active = activity change below about -50%; inconclusive = mostly about -30% to -49%
#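 Secreted IL-1B measured by AlphaLISA bead assay after 16 h compound exposure of THP-1 cells; compounds (final up to 57.5 uM) added 1 h before LPS (250 ng/mL) and ATP (1.25 mM) stimulation; lower signal means less secretion.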
# HT1080NT lethal: kills 2HG-producing HT-1080-NT fibrosarcoma cells. actives 1.6% (n = 360,000). Potency, µM (doses to about 46.1 µM), inactives show top-dose activity, negative = less viability, hits mostly cytotoxic. HT-1080-NT fibrosarcoma viability, CellTiter-Glo ATP luminescence, 48 h;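 also: NT is the 2HG producing partner of a matched IDH1 knockdown line; potency is read from the fitted curve at half-maximal effect; 0% = DMSO-treated cells and -100% = media-only wells without cells; nearly all actives have a fitted effect of over 55% in size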
#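 Viability of the 2HG-overproducing fibrosarcoma line after 48 hours of compound exposure at 37 degrees C was determined by luminescence with CellTiter-Glo, and concentration-effect curves were then fitted and categorized.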
# HT1080 IDH1KD tx: toxicity to HT-1080 IDH1 knockdown cells (counter line); Potency, µM (doses to about 46.1 µM), for the others: at the highest dose activity, negative = toxicity, usual class: cytotoxic; actives 2% (n = 360,000); HT-1080 IDH1 knockdown viability, ATP luminescence, 48 h;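 also: potency is read from the fitted curve at half-maximal effect; 0% = DMSO wells and -100% = cell-free medium wells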
#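 Knockdown cells (IDH1KD HT-1080) received compounds 2 h after plating at 750 cells/well and were kept 48 h at 37 °C in 5% FBS RPMI. A CellTiter-Glo luminescence read gave % activity for curve fitting.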
# TDP1 cell noCPT: qHTS for Inhibitors of human tyrosyl-DNA phosphodiesterase 1 (TDP1): qHTS in cells in absence of CPT; AID 686978, 2013; actives 15% (n = 420,000); Potency, µM (series often up to 46.2 µM), for the others: at the highest dose activity change, negative = growth inhibition, actives largely listed as inhibitors; DT40 Tdp1-/- hTDP1 cells, no CPT, ATP luminescence, 48 h; also: potency is read from the fitted curve at half-maximal effect; nearly all actives have a fitted effect of over 55% in size
#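 Stably hTDP1-transfected Tdp1-null chicken DT40 cells were treated with library compounds minus camptothecin and grown for at least 48 hr at 37 °C, after which cellular ATP was quantified by luminescence.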
# TDP1 cell CPT: DT40-hTDP1 cell growth loss with CPT; chicken DT40 Tdp1-/-;hTDP1 cells + 20 nM CPT, ATP luminescence, 48 h; AID 686979; Potency, µM (titrated, usually from 46.2 µM), for inactives: at the highest dose activity change, negative = growth inhibition, actives largely listed as inhibitors; actives 12% (n = 420,000); also: potency is read from the fitted curve at half-maximal effect; nearly all actives have a fitted effect of over 55% in size
#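 Chicken DT40 Tdp1-/- cells stably complemented with human TDP1 were seeded at 400 cells/well in medium containing 20 nM camptothecin, exposed to pin-transferred compounds, and grown at 37 °C for at least 48 hr. Viability was read as ATP luminescence.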
# Active calls of the source: *; u = inconclusive; x = not tested or not shown; [ ] = dose if it differs, or a comment. Unless noted, calls follow the shape of the dose curve; as a rule, active = well fitted curve in the direction sought with a large enough effect; inconclusive = small, poorly fitted or top-dose-only effect, or another doubt; inactive = no such curve, though single readings can be large; an effect the other way counts as inactive or inconclusive. Unless noted, % is scaled to controls: 0 for no effect and ±100 for the full control effect.
SMILES,IL1B secr inh,HT1080NT lethal,HT1080 IDH1KD tx,TDP1 cell noCPT,TDP1 cell CPT
CC1=NN(c2nc(N)nc(/C(C#N)=C/c3ccc([N+](=O)[O-])o3)n2)C(C)(C)C1,-16,-3%,u,0.46µM*,0.58µM*
CN(C)c1ccc(N=Cc2ccnc3ccccc23)cc1,x,x,x,11µM*,10µM*
CCCN1CNc2c(c(=O)[nH]c(=S)n2CCc2c(Cl)cccc2Cl)C1,x,-4%,-10%,13µM*,16µM*
CCCn1cc(CN2CCC(N3CCC(C(=O)N4CCOCC4)CC3)CC2)c(C)n1,0,14%,4%,-12%,-2%
COc1ccc(NC(=O)COc2ccc(/C=N/NC(=O)c3cccnc3)cc2OC)cc1,-7,3%,0%,23µM*,18µM*
Fc1ccc(-n2nnc(-c3ccnc4ccccc34)n2)cc1,28,-1%,9%,-14%,-26%
CCCCN(C)C(=O)c1ccc(Nc2nc(C(N)CCc3ccccc3)cs2)nc1 (configuration not stated),-11,18µM*,23µM*,21µM*,15µM*
CCNc1ccc(Br)cc(C(=O)/C=C/c2ccccc2Cl)c1=O,-104*,u,13µM*,10µM*,9.2µM*
O=C(Nc1ccc(N2CCOCC2)c(Cl)c1)c1cc2ccccc2o1,-78*,u,u,21µM*,15µM*
CN(C)CCNC(=O)c1ccc(COCC(F)(F)F)cc1,13,7%,13%,-9%,-10%
CC(C)(C)NC(=O)C(CCc1ccccc1)n1c(=O)c(-c2cc3ccccc3[nH]2)nc2ccccc21 (configuration not stated),15,u,u,13µM*,15µM*
N#C/C(=C\c1c(N2CCN(c3ccccc3)CC2)nc2ccccn2c1=O)C(N)=O,-8,-3%,11%,-19%,-16%
CCn1nc(C)cc1C(=O)NCC1Cc2cccc(-c3cccnc3)c2O1 (configuration not stated),x,x,x,u,12%[9.04 µM]
CCOC(=O)C(=O)N(C)c1c(CC)nc2c(OCc3ccc(OC(F)F)cc3)cccn12,9,9%,11%,-46%,u
COc1ccc(-c2nc(Cn3c(SCc4cccc(Cl)c4)nc4ccncc43)c(C)o2)cc1,x,x,x,u,23µM*
CC[C@H](C)[C@H](NC(=O)c1ccc(Cl)cc1)C(=O)OCC(=O)c1c(N)n(C)c(=O)n(C)c1=O,14,-13%,-16%,u,u
CS(=O)(=O)N1CCN(c2ccccc2NC(=O)c2cc3ccccc3o2)CC1,-11,-25%,-10%,15µM*,-29%
O=c1oc2cc(OCc3c(F)cccc3Cl)ccc2cc1-c1ccccn1,-16,16%,9%,u,u
O=C(CC1SC(=Nc2ccccc2)N(CCO)C1=O)Nc1ccccc1 (configuration not stated),5,-4%,0%,1%,9%
O=C(CC(=O)c1ccccc1)Nc1ccc([N+](=O)[O-])cc1,u,-8%,-25%,u,23µM*
C=CCn1c(O)c(N=NC(=O)OC(C)(C)C)c2ccccc21,6,12%,5%,-22%,-5%
COc1ccc(C(=O)NC(=S)NNC(=O)c2ccccc2C)cc1,27,u,u,u,u
Cc1ccc(C(=O)OC(C)C(=O)NC2CCCCC2)cc1S(=O)(=O)N1CCCCC1 (configuration not stated),0,0%,-10%,u,u
COCCNc1ncnc2c1cnn2-c1ccc(Cl)cc1,-1,2%,9%,u,5%
CN(C)S(=O)(=O)c1ccc(NC(=O)C2CC(=O)N(Cc3ccccc3)C2)cc1 (configuration not stated),6,9%,10%,-8%,7%
SMILES,IL1B secr inh,HT1080NT lethal,HT1080 IDH1KD tx,TDP1 cell noCPT,TDP1 cell CPT
CC(C)CCNc1nc(N)c([N+](=O)[O-])c(N2CCCCCC2)n1,-6,u,u,16µM*,u
Cc1ccc(NC(=O)Cc2ccccc2Cl)cc1S(=O)(=O)N(C)C,-5,-5%,-4%,-28%,-22%
CN(Cc1nc(-c2ccncc2)no1)S(=O)(=O)c1ccc(Cl)cc1,7,3%,-12%,u,u
O=C(c1ccccc1)n1nc(-c2ccccc2)nc1NCc1ccco1,-12,2%,10%,-1%,-24%
Cc1ccc(C)c(N2CCN(C(=O)C3CCN(S(=O)(=O)c4cccc5nsnc45)CC3)CC2)c1,u,-15%,-23%,18µM*,18µM*
COc1ccc(Nc2ncc3c(n2)CCN(Cc2cc(Br)cs2)C3)c(OC)c1,x,x,x,15µM*,18µM*
COc1ccc(Oc2nc3c(c(=O)n(C)c(=O)n3C)n2Cc2ccccc2)cc1,38,17%,20%,-29%,u
COc1ccc(NC(=O)C2COc3ccccc3C2)cc1Cl (configuration not stated),x,x,x,16µM*,18µM*
CC(CNC(=O)CN1C(=O)c2cccnc2Oc2ccc(Cl)cc21)c1ccccc1 (configuration not stated),2,8%,1%,u,u
COc1ccc(CCNC(=O)[C@H](C)N2C(=O)N3CCc4c([nH]c5ccccc45)[C@@]3(C)C2=O)cc1,u,14%,-2%,16µM*,21µM*
CCc1c(O)nc(SCC(=O)N2CCc3cc(OC)c(OC)cc3[C@@H]2C)[nH]c1=O,-2,-2%,-1%,-4%,6%
Cc1ccccc1Cn1c2ccccc2c2cnn(CC(=O)NCc3ccccn3)c(=O)c21,4,u,u,u,u
COCCN1C(=O)CCC1(C)C(=O)Nc1c(C)cccc1C (configuration not stated),-9,24%,7%,11%,-8%

# Assay outcomes deposited in PubChem BioAssay by National Center for Advancing Translational Sciences (NCATS).
